# Values without a mark were called inactive.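 How the source made its calls: active means compound blocking phage killing of bacteria by at least 30% at some tested dose; inactive means the rest.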
# Assay: UTI89 protection from K1F phage killing – strain UTI89, C7 control, set 3, capsule biogenesis inhibitor project, dose response (AID 504675)
# Details: E. coli UTI89 K1 capsule; OD600, at 100 µM (top of the series); inhibition of phage lysis: at the top concentration
row,SMILES,inhibition of phage lysis [%]
1,N=c1n(CCN2CCCC2)c2ccccc2n1CC(O)c1ccc(Cl)c(Cl)c1 (centres undefined),1
2,O=C(O)c1cc(-c2ccc(F)cc2)nc2ccccc12,1
3,COc1ccc(C(=O)Nc2nc3ccc(OC)cc3s2)cc1,1
4,COc1ccc2nc(NC(=O)c3ccccc3OC)sc2c1,1
5,COc1cccc(C(=O)Nc2nc3ccc(OC)cc3s2)c1,1
6,COc1ccc2nc(NC(=O)c3ccc(F)cc3)sc2c1,1
7,O=C(O)c1cc(-c2cccc(F)c2)nc2ccccc12,1
8,COc1ccc2nc(NC(=O)c3ccccc3)sc2c1,1
9,COc1cccc(-c2cc(C(=O)O)c3ccccc3n2)c1,1
